Measured values taken from the supplement of paper PMC10849652.
About 7,900 targets were measured; listed, in parts, are those with a hit and a random draw of the rest. About 0.6% of all pairs of compound and target were hits. Values without a mark were called inactive.

How the values were obtained:
Experiment in all cases: log2 fold change, soluble protein after heating vs DMSO (PISA); higher = thermal stabilisation; K562 cells, 10 uM, 30 min; active = over 0.2 and 3.5 SD of the protein, either way, in both replicates (recomputed)
erlotinib = compound: C#Cc1cccc(Nc2ncnc3cc(OCCOC)c(OCCOC)cc23)c1 [erlotinib]
Method in brief: (§1)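 Soluble protein was defined as the supernatant after 21,000xg for 90 min. It came from K562 cells at 2×10^6 cells/mL given 10 μM compound for 30 min, heated in aliquots for 3 min across 48°C-58°C, pooled, and extracted in PBS with 0.5% NP-40 at 4°C, and was quantified by TMTpro 16plex LC-MS/MS with equalised channel sums. Thermal stability against control samples, from duplicates, is reported as log2 fold change.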

[1] = compound: C/C(=N\NC(=O)C1=CC(=CC=C1)S(=O)(=O)N2CCOCC2)/C3=C(C=CC(=C3)Cl)O
Method in brief: as §1

[2] = compound: C1=CC(=C(C=C1Cl)C2=NC3=NC=CN=C3C(=N2)NC4=CC=NC=C4)F
Method in brief: as §1

[3] = compound: C1=CC(=CC=C1C2=NC3=C(N2)C=C(C=C3)C(=O)N)OC4=CC=C(C=C4)Cl
Method in brief: as §1

[4] = compound: C1=CC2=C(C=CC(=C2)/C=C\3/C(=O)NC(=NCC4=CC=CS4)S3)N=C1
Method in brief: as §1

[5] = compound: C1=CC2=NC=CN=C2C=C1/C=C/3\C(=O)NC(=O)S3
Method in brief: as §1

[6] = compound: C1=CC=C(C=C1)C2=NC(=C(N2)C3=CC=NC=C3)C4=CC(=C(C=C4)Cl)O
Method in brief: as §1

[7] = compound: C1=CC=C2C(=C1)C3=NNC4=CC=CC(=C43)C2=O
Method in brief: as §1

[8] = compound: C1CCN(C1)C(=O)NC2=CC=CC(=C2)NC3=NC=C(C(=N3)NCCC4=CN=CN4)Br
Method in brief: as §1

[9] = compound: C1CN(CCC1(CC2=CC=C(C=C2)Cl)N)C3=NC=NC4=C3C=CN4
Method in brief: as §1

IRAK-1-4 Inhibitor I = compound: C1COCCN1CCN2C3=CC=CC=C3N=C2NC(=O)C4=CC(=CC=C4)[N+](=O)[O-] [IRAK-1-4 Inhibitor I]
Method in brief: as §1

ibrutinib = compound: C=CC(=O)N1CCC[C@@H](n2nc(-c3ccc(Oc4ccccc4)cc3)c3c(N)ncnc32)C1 [ibrutinib]
Method in brief: as §1

[10] = compound: CC(=O)c1cnc2ccc(-c3cc(Cl)c(O)c(Cl)c3)nc2c1N[C@H]1CC[C@H](CN(C)C)CC1
Method in brief: as §1

ralimetinib = compound: CC(C)(C)Cn1c(N)nc2ccc(-c3[nH]c(C(C)(C)C)nc3-c3ccc(F)cc3)nc21 [ralimetinib]
Method in brief: as §1

[11] = compound: CC(C)(O)CC(=O)NCCn1ccc2ncnc(Nc3ccc(Oc4cccc(C(F)(F)F)c4)c(Cl)c3)c21
Method in brief: as §1

[12] = compound: CC(C)C1=C2N=C(C=C(N2N=C1)NCC3=CC=CC=C3)NCCCCCCN
Method in brief: as §1

[13] = compound: CC(C)C[C@@H](C=O)NC(=O)[C@H](CC(C)C)NC(=O)[C@H](CC(C)C)NC(=O)OCc1ccccc1
Method in brief: as §1

pinometostat = compound: CC(C)N(C[C@H]1O[C@@H](n2cnc3c(N)ncnc32)[C@H](O)[C@@H]1O)[C@H]1C[C@@H](CCc2nc3cc(C(C)(C)C)ccc3[nH]2)C1 [pinometostat]
Method in brief: as §1

[14] = compound: CC1=C(C(CC(=O)N1)C2=CC=C(C=C2)C(F)(F)F)C(=O)NC3=C(C=C4C(=C3)C=NN4)F
Method in brief: as §1

[15] = compound: CC1=C(C2=C(C=C1)C(=O)C3=CC=CC=C3N2CCCN)C
Method in brief: as §1

Sequence of UniProt P21964 (P21964 whole entry, looked up): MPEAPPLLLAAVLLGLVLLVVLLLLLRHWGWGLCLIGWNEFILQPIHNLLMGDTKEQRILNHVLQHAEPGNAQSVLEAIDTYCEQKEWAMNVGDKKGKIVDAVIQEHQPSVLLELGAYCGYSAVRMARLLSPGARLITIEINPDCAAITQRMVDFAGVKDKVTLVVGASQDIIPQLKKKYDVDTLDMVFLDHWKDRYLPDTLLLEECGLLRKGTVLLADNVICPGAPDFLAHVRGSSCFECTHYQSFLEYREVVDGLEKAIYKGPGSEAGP
Sequence of UniProt Q5T5Y3 (Q5T5Y3 whole entry, looked up): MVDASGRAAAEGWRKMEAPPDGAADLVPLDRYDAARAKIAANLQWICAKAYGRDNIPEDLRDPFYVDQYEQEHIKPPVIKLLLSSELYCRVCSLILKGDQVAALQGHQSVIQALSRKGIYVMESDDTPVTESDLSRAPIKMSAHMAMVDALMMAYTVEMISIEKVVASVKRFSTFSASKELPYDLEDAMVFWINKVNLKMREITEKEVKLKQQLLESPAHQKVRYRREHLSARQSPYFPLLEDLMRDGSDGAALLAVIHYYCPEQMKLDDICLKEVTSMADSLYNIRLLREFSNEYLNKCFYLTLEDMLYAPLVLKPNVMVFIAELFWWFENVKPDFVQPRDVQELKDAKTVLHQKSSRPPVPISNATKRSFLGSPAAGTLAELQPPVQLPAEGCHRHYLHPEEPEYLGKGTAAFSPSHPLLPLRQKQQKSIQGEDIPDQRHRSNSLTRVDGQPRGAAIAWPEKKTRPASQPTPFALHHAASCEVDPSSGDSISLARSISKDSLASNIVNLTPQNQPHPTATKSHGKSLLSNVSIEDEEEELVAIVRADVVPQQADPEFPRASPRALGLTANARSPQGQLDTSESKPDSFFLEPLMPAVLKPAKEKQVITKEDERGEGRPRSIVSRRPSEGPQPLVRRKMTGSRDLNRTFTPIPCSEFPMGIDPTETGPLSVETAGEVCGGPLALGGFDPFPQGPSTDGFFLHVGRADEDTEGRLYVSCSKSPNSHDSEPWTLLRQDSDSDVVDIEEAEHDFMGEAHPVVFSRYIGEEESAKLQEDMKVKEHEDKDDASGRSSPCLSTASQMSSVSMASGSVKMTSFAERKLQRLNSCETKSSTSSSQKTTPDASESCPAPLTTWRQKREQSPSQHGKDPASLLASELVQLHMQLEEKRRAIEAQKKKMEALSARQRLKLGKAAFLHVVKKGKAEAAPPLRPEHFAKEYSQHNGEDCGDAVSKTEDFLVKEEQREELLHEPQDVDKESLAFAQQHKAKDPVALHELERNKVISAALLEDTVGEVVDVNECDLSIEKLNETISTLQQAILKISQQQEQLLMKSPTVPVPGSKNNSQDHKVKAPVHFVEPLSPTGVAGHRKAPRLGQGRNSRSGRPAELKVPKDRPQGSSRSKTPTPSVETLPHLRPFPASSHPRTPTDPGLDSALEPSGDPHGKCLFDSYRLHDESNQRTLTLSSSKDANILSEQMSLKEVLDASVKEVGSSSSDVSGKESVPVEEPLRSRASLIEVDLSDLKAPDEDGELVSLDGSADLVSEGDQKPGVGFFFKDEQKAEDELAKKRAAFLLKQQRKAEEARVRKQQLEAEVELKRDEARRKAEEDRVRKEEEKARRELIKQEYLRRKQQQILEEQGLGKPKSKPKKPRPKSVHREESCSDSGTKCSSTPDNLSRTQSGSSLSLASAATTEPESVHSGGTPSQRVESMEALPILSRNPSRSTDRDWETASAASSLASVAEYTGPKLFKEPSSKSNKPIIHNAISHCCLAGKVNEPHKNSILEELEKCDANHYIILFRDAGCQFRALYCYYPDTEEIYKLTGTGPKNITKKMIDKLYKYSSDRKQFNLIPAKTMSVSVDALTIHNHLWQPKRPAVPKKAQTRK
Sequence of UniProt Q9UIV1 (Q9UIV1 whole entry, looked up): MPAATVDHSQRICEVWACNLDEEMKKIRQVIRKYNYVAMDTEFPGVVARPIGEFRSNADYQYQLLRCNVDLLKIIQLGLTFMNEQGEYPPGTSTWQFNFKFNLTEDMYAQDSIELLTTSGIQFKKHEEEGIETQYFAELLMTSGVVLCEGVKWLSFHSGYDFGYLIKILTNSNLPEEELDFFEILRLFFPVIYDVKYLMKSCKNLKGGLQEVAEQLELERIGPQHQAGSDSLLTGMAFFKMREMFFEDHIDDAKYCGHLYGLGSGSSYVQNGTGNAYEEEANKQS
Sequence of UniProt Q00587 (Q00587 whole entry, looked up): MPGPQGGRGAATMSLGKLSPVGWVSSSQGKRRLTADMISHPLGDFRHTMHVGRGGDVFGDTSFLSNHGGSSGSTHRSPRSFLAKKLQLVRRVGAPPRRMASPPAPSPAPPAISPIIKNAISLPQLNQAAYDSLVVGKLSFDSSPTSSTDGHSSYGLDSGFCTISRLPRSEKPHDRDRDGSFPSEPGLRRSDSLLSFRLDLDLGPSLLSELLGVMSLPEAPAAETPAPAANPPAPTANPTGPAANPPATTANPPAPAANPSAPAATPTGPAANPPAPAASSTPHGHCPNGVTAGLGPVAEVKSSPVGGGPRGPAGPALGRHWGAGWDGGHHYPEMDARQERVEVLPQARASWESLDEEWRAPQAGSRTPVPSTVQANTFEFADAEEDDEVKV
Sequence of UniProt Q9Y6H1 (Q9Y6H1 whole entry, looked up): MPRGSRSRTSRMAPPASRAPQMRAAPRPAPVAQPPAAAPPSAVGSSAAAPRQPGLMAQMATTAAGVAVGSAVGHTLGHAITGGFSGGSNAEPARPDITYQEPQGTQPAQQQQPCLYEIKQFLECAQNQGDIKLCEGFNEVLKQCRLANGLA
Sequence of UniProt P83916 (P83916 whole entry, looked up): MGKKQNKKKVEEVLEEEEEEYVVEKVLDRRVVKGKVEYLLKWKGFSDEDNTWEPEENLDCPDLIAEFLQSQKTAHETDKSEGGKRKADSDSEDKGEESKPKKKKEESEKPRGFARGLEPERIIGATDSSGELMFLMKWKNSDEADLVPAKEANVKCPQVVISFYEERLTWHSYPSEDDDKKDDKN
Sequence of UniProt Q9NPF2 (Q9NPF2 whole entry, looked up): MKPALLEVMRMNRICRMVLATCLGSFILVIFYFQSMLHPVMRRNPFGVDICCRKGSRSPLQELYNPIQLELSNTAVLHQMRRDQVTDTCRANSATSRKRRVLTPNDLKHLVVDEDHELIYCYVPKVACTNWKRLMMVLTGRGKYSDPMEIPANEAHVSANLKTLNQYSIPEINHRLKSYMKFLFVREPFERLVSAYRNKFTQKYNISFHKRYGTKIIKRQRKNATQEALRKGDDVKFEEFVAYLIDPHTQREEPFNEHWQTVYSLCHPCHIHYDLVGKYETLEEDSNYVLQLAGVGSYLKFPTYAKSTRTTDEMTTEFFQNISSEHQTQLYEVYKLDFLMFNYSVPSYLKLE
Sequence of UniProt P51946 (P51946 whole entry, looked up): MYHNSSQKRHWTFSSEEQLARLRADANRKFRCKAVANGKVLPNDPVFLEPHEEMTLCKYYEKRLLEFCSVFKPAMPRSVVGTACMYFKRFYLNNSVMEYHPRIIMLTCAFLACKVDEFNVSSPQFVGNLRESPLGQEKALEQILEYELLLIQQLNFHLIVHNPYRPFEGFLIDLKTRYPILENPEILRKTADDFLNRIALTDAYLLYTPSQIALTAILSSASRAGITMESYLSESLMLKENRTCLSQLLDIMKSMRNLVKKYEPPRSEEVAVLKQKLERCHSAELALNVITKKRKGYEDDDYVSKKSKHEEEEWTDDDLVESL

| Target | log2 fold change (erlotinib) | log2 fold change [1] | log2 fold change [2] | log2 fold change [3] | log2 fold change [4] | log2 fold change [5] | log2 fold change [6] | log2 fold change [7] | log2 fold change [8] | log2 fold change [9] | log2 fold change (IRAK-1-4 Inhibitor I) | log2 fold change (ibrutinib) | log2 fold change [10] | log2 fold change (ralimetinib) | log2 fold change [11] | log2 fold change [12] | log2 fold change [13] | log2 fold change (pinometostat) | log2 fold change [14] | log2 fold change [15] |
| --- | --- | --- | --- | --- | --- | --- | --- | --- | --- | --- | --- | --- | --- | --- | --- | --- | --- | --- | --- | --- |
| CDC42EP1 (UniProt Q00587) | 0.09 | 0.063 | 0.006 | 0.115 | 0.136 | -0.011 | -0.005 | -0.086 | -0.133 | -0.001 | 0.097 | 0.086 | -0.527 (active) | 0.076 | -0.104 | -0.43 (active) | -0.009 | -0.043 | -0.054 | -0.055 |
| CHCHD2 (UniProt Q9Y6H1) | -0.083 | 0.107 | 0.092 | 0.049 | 0.028 | 0.032 | -0.028 | 0.098 | 0.003 | -0.001 | 0.009 | 0.067 | 0.022 | -0.035 | -0.017 | 0.095 | -0.071 | -0.068 | 0.144 | -0.004 |
| CNOT7 (UniProt Q9UIV1) | 0.025 | -0.002 | -0.059 | 0.018 | 0.194 | -0.044 | 0.128 | 0.048 | -0.003 | 0.016 | -0.039 | 0.022 | -0.013 | -0.016 | -0.021 | -0.002 | 0.079 | 0.066 | -0.039 | 0.033 |
| CCNH (UniProt P51946) | -0.022 | 0.021 | 0.034 | -0.016 | -0.045 | 0.031 | 0.022 | -0.004 | -0.011 | -0.015 | -0.01 | -0.04 | -0.24 (active) | -0.04 | -0.009 | 0.084 | -0.053 | 0.022 | 0.045 | -0.01 |
| COMT (UniProt P21964) | -0.026 | 0.076 | -0.015 | -0.08 | 0.023 | 0.012 | 0.026 | 0.029 | 0.031 | -0.059 | 0.01 | -0.032 | -0.065 | -0.043 | -0.007 | 0.006 | -0.039 | -0.024 | -0.068 | 0.053 |
| CBX1 (UniProt P83916) | 0.025 | -0.044 | 0.022 | 0.072 | 0.004 | 0.089 | -0.055 | -0.026 | -0.007 | -0.027 | -0.105 | -0.001 | -0.038 | -0.054 | 0.013 | 0.034 | -0.007 | -0.143 | -0.026 | -0.288 (active) |
| CHST11 (UniProt Q9NPF2) | -0.061 | 0.082 | 0.046 | -0.054 | -0.118 | 0.007 | 0.161 | 0.057 | 0.002 | -0.067 | -0.002 | -0.032 | 0.063 | -0.406 | 0.057 | -0.257 | -0.17 | 0.084 | -0.006 | -0.058 |
| CAMSAP1 isoform 3 (UniProt Q5T5Y3) | -0.084 | 0.023 | -0.014 | -0.013 | 0.058 | 0.007 | 0.035 | -0.078 | -0.016 | 0.006 | -0.076 | -0.069 | -0.29 | -0.031 | -0.062 | -0.078 | 0.031 | 0.121 | -0.056 | 0.108 |
